Structures are written as SMILES. This is part of a sample that, as a whole, favours compounds with a hit. Of some 83,000 tested, about 20% had one in any assay.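 The test compound was applied at a single concentration to cells in 96-well plates for 48 hours, and percent growth was recorded.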 Values without a mark were called inactive. Active and inactive are the calls of the source.

This assay relates to COLO 205 colon. Put plainly: NCI-60 one-dose screen, 48 h (100 = growth as untreated, 0 = no growth, -100 = all killed). The following applies: 10 µM. How it is done:
Cells are grown in 96 well plates and exposed to the test compound for 48 hours. Compounds are tested at a single concentration, which is 10^-5 M for most compounds. The reported endpoint is percent growth (GI% or GIPRCNT), where numbers from 0 - 100% represent growth inhibition, and numbers from -100% - 0 represent cell death. For example, a value of 40 represents 60% growth inhibition. A value of 0 means no net growth occurred over the course of the experiment. A value of -40 indicates 40% of cells at the beginning of the experiment died by the end of the experiment. A value of -100 means all cells are dead at the end of the experiment.
NCI-60 Human Tumor Cell Lines Screen was performed using the standard one-dose NCI protocol, which is described in more detail at https://dtp.cancer.gov/discovery_development/nci-60/default.htm.
Compounds with GIPRCNT values below 10 were considered active. Activity score was based on GIPRCNT using the following formula: […]
Score is 0 for GIPRCNT values of 100 or above, 50 for GIPRCNT values of 0, and 100 for GIPRCNT values of -100.
Consider `COC(=O)C1=NNC(=S)N(c2cc(C)[nH]n2)C(=O)C1`, for which the growth was 116%. Consider `CC(=O)O[C@]1(C)CC[C@H]2[C@H](CNCCc3ccc(Cl)cc3)C(=O)O[C@@H]2C2=C(C)C(=O)C[C@H]21`, for which the growth is 97%. Consider `O=C1C(=O)c2ccccc2C(O)=C1CCCc1ccc(C2CCCCCC2)cc1`, for which the growth was 36.5%. For the molecule `c1ccc([C@H]2CN3CCSC3=N2)cc1`, the growth was 106%. Next, `COc1ccc2c(c1)sc1nc(-c3ccccc3)c(-c3ccc(O)c(OC)c3)n12`: 71.4%; `COc1ccc(-c2nsc3c2NC(=O)CC3c2ccc(F)cc2)cc1` (stereo not given): 9.44% (active).

As for `S=c1[nH]ccn1-c1c(Cl)cccc1Cl`, the growth is 115%. For the molecule `Nc1nc(Nc2ccccc2)n[nH]1`, the growth is 114%. Next, `COc1ccc(OC)c(/C=C/c2nc(SC)n(-c3ccc(Cl)cc3)n2)c1`: 78.1%.

As to `N#Cc1ncc(-c2ccc(C(F)(F)F)cc2)c(NCc2cc(C(F)(F)F)cc(C(F)(F)F)c2)n1`, the growth was -24.1% (active). As to `COc1ccc2c(c1)/C(=C\c1c[nH]c3ccc(OC)cc13)C(=O)N2`, the growth was 36.7%.

For the molecule `COc1cc(NC(=O)CCSc2nc3ccc(Cl)cc3c(=O)n2Cc2ccccc2)cc(OC)c1OC`, the growth is 107%. Next, `c1ccc2c(c1)oc1c3c(ccc12)NCCC3`: 114%; `c1ccc(CO[C@H]2CO[C@H]3[C@@H]2OC[C@H]3OCc2ccccc2)cc1`: 100%. Next, `Cc1cc(C)c(NC(=O)c2sc3nc4c(cc3c2N)C(=O)CCC4)c(C)c1`: -6.14% (active); `Nc1ncn([C@@H]2O[C@H](CO)[C@@H](O)[C@H]2O)c(=O)n1`: 6.61% (active).

For the molecule `CCOC(=O)c1ccoc1`, the growth was 101%. Next, `O=c1[nH]c(-c2ccc(Cl)cc2)nc2sc3c(c12)CCCC3`: 109%; `CSc1cc(SC)ncn1`: 104%.

Consider `Cc1cc(O)c(C(C)(C)C)cc1Sc1cc(C(C)(C)C)c(O)cc1C`, for which the growth was 90.7%. The value for `C=C(NC(=O)C(=C)NC(=O)c1csc(C2=NC3c4csc(n4)C4NC(=O)c5csc(n5)C(C(C)(O)C(C)O)NC(=O)C5CSC(=N5)/C(=C/C)NC(=O)C(C(C)O)NC(=O)c5csc(n5)C3(CC2)NC(=O)C(C)NC(=O)C(=C)NC(=O)C(=C)NC(=O)C(C(C)C)NC2C=Cc3c(C(C)O)cc(nc3C2O)C(=O)OC4C)n1)C(N)=O` (stereo not given) was -70.2% (active); that for `FC(F)(F)c1ccc(-c2cnc(-n3cc(COCCN4CCCCC4)nn3)nc2NC2CCCCCC2)cc1` was -93.4% (active); that for `Cc1ccc(C(=O)N2C/C(=C/c3ccc(F)cc3)C(=O)/C(=C/c3ccc(F)cc3)C2)cc1` was 111%.

On to `COc1ccc(-c2nn(-c3cccc(NC(=O)Nc4ccccc4)c3)cc2-c2ccncc2)cc1Cl`, for which the growth is -50.6% (active). The value for `COc1cc2c(cc1OCCCCCCN1CCN(CC(=O)Nc3ccc(Cl)cc3C(=O)c3ccccc3Cl)CC1)N=CC1CCCN1C2=O` (stereo not given) was -60.1% (active); that for `COc1ccc(C(=O)/C=C/c2cc(-c3cc(OC)c(OC)c(OC)c3)n[nH]2)cc1` was 30.5%; that for `Clc1ccc(Nc2ccnc(NCCCNc3ccnc4cc(Cl)ccc34)n2)cc1` was -91.1% (active). `CN(C)c1ccc(N=C2C=CC(=O)c3ccccc32)cc1`: the growth was 11.8%. Consider `CC/C(=C(/c1ccc(OCCN(C)C)cc1)c1ccc(OC(=O)CCCCC(=O)c2c(C)[nH]c(/C=C3\N=C(c4ccc[nH]4)C=C3OC)c2C)cc1)c1ccccc1`, for which the growth was 72%. The value for `N#CCCN1C/C(=C/c2ccc(Cl)cc2)C(=O)/C(=C/c2ccc(Cl)cc2)C1` was -84.3% (active). Next, `Cc1cc(N(CCCNc2ccnc3cc(Cl)ccc23)Cc2ccc3c(c2)OCO3)nc(N2CCOCC2)n1`: -54% (active); `O=C(C[P+](c1ccccc1)(c1ccccc1)c1ccccc1)C[P+](c1ccccc1)(c1ccccc1)c1ccccc1`: -27.9% (active); `Cn1c([N+](=O)[O-])cnc1/C=C1\Oc2ccccc2C1=O`: -64.6% (active). Next, `c1ccc(CNc2ncnc3scc(-c4cccs4)c23)nc1`: 89.7%. As to `COc1ccc(-c2nn(-c3cccc(NC(=O)Nc4cccc(C(F)(F)F)c4)c3)cc2-c2ccncc2)cc1Cl`, the growth was 1.37% (active). Next, `O=C(Nc1cccc(-n2cc(-c3ccncc3)c(-c3cc(O)cc(Cl)c3)n2)c1)c1ccc(N2CCOCC2)c(C(F)(F)F)c1`: 80.5%; `COc1ccc(/C(=C2/O[C@@H]([C@H]3COC(C)(C)O3)[C@H]3OC(C)(C)O[C@@H]23)c2cc(OC)c(OC)c(OC)c2)cc1O`: 121%; `O=C(Nc1cccc(-n2cc(-c3ccncc3)c(-c3ccc(O)c(Cl)c3)n2)c1)c1ccc(N2CCOCC2)c(C(F)(F)F)c1`: 51.2%. Take `CC/C(=C(/c1ccc(OCCN(C)C)cc1)c1ccc(OC(=O)CCCCCCCCC(=O)c2c(C)[nH]c(/C=C3\N=C(c4ccc[nH]4)C=C3OC)c2C)cc1)c1ccccc1`: the growth is 88%. For `N#CCCN(NC(=O)OCc1ccccc1)C(=O)OCc1ccccc1`, the growth was 119%.

The record behind these values is PubChem BioAssay (NCI).
